# Results: the supplement of paper PMC3334620
# Whole data set: some 33,000 sequences, median “E-score (-0.5 to 0.5)” near -0.015, cut for the highest 2% near 0.3. Shown is part of a subset that was picked to be rich in the highest values.
# Target: T1, Abf1 (UniProt P14164)
# T1 sequence: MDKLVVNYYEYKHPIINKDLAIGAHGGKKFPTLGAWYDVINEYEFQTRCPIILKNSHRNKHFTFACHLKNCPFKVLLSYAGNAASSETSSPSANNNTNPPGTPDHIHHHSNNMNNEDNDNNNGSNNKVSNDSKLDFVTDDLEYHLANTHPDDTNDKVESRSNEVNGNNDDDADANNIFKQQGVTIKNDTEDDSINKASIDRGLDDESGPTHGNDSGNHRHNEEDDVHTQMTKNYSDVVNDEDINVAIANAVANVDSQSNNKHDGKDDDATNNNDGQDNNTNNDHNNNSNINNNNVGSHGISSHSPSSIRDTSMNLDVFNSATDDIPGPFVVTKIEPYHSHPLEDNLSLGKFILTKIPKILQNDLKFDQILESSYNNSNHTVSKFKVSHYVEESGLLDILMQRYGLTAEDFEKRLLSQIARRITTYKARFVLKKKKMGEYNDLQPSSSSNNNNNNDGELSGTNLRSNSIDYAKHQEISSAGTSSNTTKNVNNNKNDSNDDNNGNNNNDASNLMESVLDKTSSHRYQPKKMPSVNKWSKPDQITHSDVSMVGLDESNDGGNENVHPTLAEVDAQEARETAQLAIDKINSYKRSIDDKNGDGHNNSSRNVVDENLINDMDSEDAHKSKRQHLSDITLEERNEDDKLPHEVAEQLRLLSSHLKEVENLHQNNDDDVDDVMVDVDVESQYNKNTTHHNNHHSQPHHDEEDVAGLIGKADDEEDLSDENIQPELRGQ
# Assay: PBM E-score (8-mer binding enrichment) (E-score (-0.5 to 0.5)); higher = stronger / more preferred TF binding
# Conditions: protein concentration: 200 nM; construct: GST-full length
# Method in brief: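 Bound GST-tagged yeast transcription factors, applied at about 100-200 nM to double-stranded universal all-10-mer Agilent arrays, were detected with fluorescent anti-GST. Scans were normalised with masliner. A modified Wilcoxon-Mann-Whitney statistic, the E-score, was assigned to each ungapped eight-base word pooled with its reverse complement by the Universal PBM Analysis Suite.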
row,Sequence,PBM E-score
1,AGTATTTC,0.209
2,AATAAAAT,0.2
3,CCGCCGTC,0.334
4,ATCGTGCG,0.366
5,CCTTGAAG,-0.111
6,CGAACCAA,0.0494
7,ACAACTTA,0.0805
8,ACGTAGAA,0.108
9,GTGATGAA,0.207
10,GGTTATCA,0.272
11,AGATGCTC,0.0161
12,TAGCGATA,0.347
13,CTCCATGC,-0.265
14,ATGATAGC,0.24
15,ACACGATA,0.295
16,ACAGTGTC,-0.155
17,CTGCCGAC,-0.121
18,TGTGTGAA,-0.234
19,TCATGAAA,0.00026
20,AAGACATA,0.103
21,ATGTGATG,0.0498
22,CAGCTATA,-0.191
23,TAGCGAAA,-0.00307
24,AATCGTGC,0.311
25,ATCACGGG,0.163

row,Sequence,PBM E-score
1,CTCATCAA,0.192
2,AATATCAT,0.391
3,AACGTACA,0.0978
4,GGACGTAC,-0.0265
5,TCACACGA,0.297
6,GTGCCTTA,0.0147
7,CGATACCA,0.018
8,CTAACCTC,-0.0908
9,CGGGCGGA,-0.157
10,CGTCCTAC,-0.0375
11,GACGGCGA,0.0475
12,AGGATCTC,-0.0704
13,GTACGACA,0.36
14,CGCCGCCG,-0.223
15,CAGCGATG,-0.0769
16,AAGATGAC,0.313
17,ACCGCTGC,-0.252
18,ATTTCGTG,0.288
19,GCTAGTAC,0.0984
20,AGTGATTC,0.207
21,CCTGCGTC,-0.22
22,CGGTGACA,0.399
23,AAATATGT,0.334
24,AAGATCAT,0.289
25,ACATATCA,0.341

row,Sequence,PBM E-score
1,ACAGGGGC,-0.194
2,AATCACGC,0.127
3,CAACCTAG,-0.0549
4,TCCCACGA,0.326
5,AGCTACCC,-0.0429
6,GAATCCCA,-0.00947
7,ACTGGTAT,0.0243
8,TACGAAGA,0.334
9,CCCACGAC,0.0916
10,TCGTGAAA,0.205
11,GGCGTACA,0.0819
12,AACATCAT,0.309
13,CGAAGTGA,0.272
14,AAGATCGG,-0.163
15,AGAGTGAC,0.288
16,ACGAAAGG,0.276
17,CATCCTTC,0.0215
18,GATATAAC,0.307
19,ATGATAGG,0.116
20,GGTACGTA,0.0572
21,GAAGGGTC,-0.227
22,ATATCCAA,0.149
23,GGCGTATA,-0.0363
24,TCATAGAA,0.121
25,CATGACAA,0.238

row,Sequence,PBM E-score
1,TACCGCGA,-0.111
2,CAACTCGC,0.0334
3,GTACGTAC,-0.0114
4,TTACATAA,0.197
5,ATACAGTG,0.011
6,GACTGAAA,-0.037
7,CAACCAGG,-0.288
8,ACGTATCT,-0.0664
9,ACCCGTAC,0.299
10,GGTAGGAA,-0.0834
11,GATTGGTA,0.109
12,AAGTGAGA,0.0815
13,GGTGACTA,0.149
14,AACTAGAG,-0.159
15,GAGCTGCC,-0.0575
16,TCCGACCA,-0.143
17,ATAATCAA,0.0595
18,CACAGTGA,0.109
19,ATGATCAA,0.273
20,CCTCCGCC,-0.059
21,TAAGATGA,0.182
22,ACTGACGA,0.305
23,ACTCGATA,0.199
24,AAACGAAA,0.159
25,CATGATAC,0.236

row,Sequence,PBM E-score
1,AGCCTGAG,-0.27
2,CACGGCGC,0.139
3,AGGTCAGC,-0.0373
4,ATTTATTA,0.309
5,GCTTCGCC,-0.147
6,ATTATCAG,0.0821
7,GACGGGAC,-0.171
8,GCTTTATA,-0.0302
9,ATGGAGAA,-0.0924
10,CCAGGGGC,-0.331
11,ATCACGGA,0.246
12,GGGTCATA,-0.0763
13,CAGTGATG,0.255
14,ATGTCATC,0.394
15,AATGTCGA,0.146
16,CCTGGCCA,-0.161
17,AGATGGGG,-0.284
18,GCGTATCA,0.109
19,CAAGATGC,0.148
20,CGGACGCC,-0.0127
21,GCCTACGA,0.239
22,GATGTCAA,-0.0282
23,GCACGAAA,0.336
24,GCCAGCCC,-0.375
25,GTTTCGTA,0.26

row,Sequence,PBM E-score
1,ACCGTACT,0.286
2,ACTGCGAT,-0.0827
3,GACCGGCC,-0.229
4,CCTACGAG,0.163
5,ACGACTAT,0.298
6,AATCCAGT,0.0412
7,AAACGACT,0.152
8,AATGACGA,0.36
9,GAGTTGTA,0.0502
10,CGAAAGGA,0.191
11,ATACGAAT,0.275
12,CTGGTTGC,-0.0319
13,CAAGAACG,0.123
14,AAACGACG,0.238
15,CCACGGCG,0.142
16,CCACGAAC,0.338
17,CAATGACA,0.214
18,GGAATACA,-0.0854
19,AGTTCGTC,0.164
20,CGGCAGAG,-0.193
21,AGGTCACC,0.282
22,CCTAAATC,0.154
23,AGGTTAAG,-0.128
24,GGAAGGAC,0.0147
25,GAGTATCC,0.0845

row,Sequence,PBM E-score
1,GTGTCGGA,0.0611
2,CTCGTATA,0.241
3,CACGAGAG,0.0678
4,AGTTATAT,0.16
5,ACGGGTCC,0.142
6,ACGACCAG,0.301
7,ACTCTGAC,-0.0634
8,CACCCTGG,-0.33
9,GCAATTCA,-0.0514
10,GCGATATA,0.368
11,ATGTGATC,0.18
12,AAAACGAT,0.326
13,ATTTTTGC,0.113
14,ATGTCAGG,-0.133
15,CGTACAAC,0.276
16,AATGACCT,0.223
17,CCGTCGCA,0.282
18,ACGTACAT,0.244
19,TCGAACGA,0.236
20,TACACCCA,-0.015
21,AAGCGCCA,-0.247
22,ACGACTAC,0.329
23,AGACGGGG,0.0661
24,ATCATTCC,0.25
25,AAGAAAAA,-0.0775

row,Sequence,PBM E-score
1,AGCACACC,-0.13
2,CGCATATC,0.239
3,ATCTGTCA,0.212
4,AGGGACCG,-0.0817
5,CGAGTTAG,0.148
6,TCATATCA,0.315
7,TGATGAAA,0.0461
8,CCGTATAA,0.418
9,GCGTCGCA,-0.0267
10,CGTAGAAA,0.318
11,CGCGTGAG,0.00035
12,CGAAGGCA,-0.148
13,AAATGATC,0.228
14,ATAGTGAG,0.069
15,AGTTTATA,0.0788
16,GCGTGCGA,-0.0331
17,TCGTAGAA,0.393
18,AAAGCTAG,-0.236
19,GAACTTAC,0.0577
20,ACTAGAAA,-0.0186
21,GCAGGTAC,-0.221
22,ACGATATG,0.304
23,GACGTGCA,0.358
24,CAACGATA,0.25
25,CGCGTGAC,0.303

row,Sequence,PBM E-score
1,TCGTGACA,0.354
2,GATATCAC,0.414
3,CGTACGAG,0.343
4,GTAACTAA,-0.0125
5,GCTGATGA,0.199
6,CCTGTGTC,-0.275
7,GGGACATA,-0.00523
8,AGGTGTCA,-0.0121
9,GGATATTA,0.088
10,ACATACGG,0.3
11,CGTTCGAC,0.122
12,CTCACTGC,-0.0817
13,ATACTTTA,0.094
14,TCAACGCA,-0.00848
15,CCAGAGGG,-0.267
16,AGGATCAT,0.0179
17,ATACGGTG,0.297
18,AAGATAAA,0.132
19,GCCATAGA,-0.126
20,AGCAGGTG,-0.0258
21,ACCGTCAG,0.0392
